Assay results published in PubChem BioAssay (EPA / NIEHS).
A structure can be active in one record and inactive in another. Calls of active or inactive are those of the source. Rule for the calls: active = hit-call score of the fitted dose curve at least 0.9, where 1 is the maximum; inactive = score below 0.9.

Tests used:
[1] = read-out: Intercellular Adhesion Molecule 1 (ICAM1), ICAM1 (gene 3383); assay: BSK_BF4T_ICAM1: BioMAP Diversity Plus: BF4T Assay for Intercellular Adhesion Molecule 1 (ICAM1) Biomarker Activity (AID 2284260); conditions: primary human bronchial epithelial cells with fibroblasts
How it was run: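 ICAM-1 levels measured by ELISA after 24 h chemical treatment of bronchial epithelial cell/dermal fibroblast co-cultures, read against DMSO baseline. Overt cytotoxicity checked in parallel cultures by sulforhodamine B staining.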

[2] = read-out: Interleukin-8 (IL8), CXCL8 (gene 3576); assay: BSK_MyoF_IL8: BioMAP Diversity Plus: MyoF Assay for Interleukin-8 (IL8) Biomarker Activity (AID 2284261); conditions: primary human lung fibroblasts
How it was run: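 ELISA read-out of IL-8 from primary human lung fibroblasts, 24 h post-dose; positive-direction curve fitting relative to DMSO vehicle baseline.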

CD90, THY1 (gene 7070) = assay: BSK_BF4T_CD90: BioMAP Diversity Plus: BF4T Assay for CD90 Biomarker Activity (AID 2284262); conditions: primary human bronchial epithelial cells with fibroblasts
How it was run: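 CD90 levels by ELISA after 24 h treatment of human bronchial epithelial cell/dermal fibroblast cultures, analysed versus DMSO. Overt cytotoxicity checked in parallel cultures by sulforhodamine B staining.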

[3] = read-out: Interleukin-8 (IL8), CXCL8 (gene 3576); assay: BSK_BF4T_IL8: BioMAP Diversity Plus: BF4T Assay for Interleukin-8 (IL8) Biomarker Activity (AID 2284263); conditions: primary human bronchial epithelial cells with fibroblasts
How it was run: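 Human bronchial epithelial cells with dermal fibroblasts co-culture; IL-8 measured by ELISA 24 hours after dosing, fitted vs DMSO. Cytotoxicity tracked in parallel cultures by SRB total-protein staining.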

[4] = read-out: Interleukin-1 alpha (IL1a), IL1A (gene 3552); assay: BSK_BF4T_IL1a: BioMAP Diversity Plus: BF4T Assay for Interleukin-1 alpha (IL1a) Biomarker Activity (AID 2284264); conditions: primary human bronchial epithelial cells with fibroblasts
How it was run: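 ELISA read-out of IL-1α from bronchial epithelial cell/dermal fibroblast co-cultures 24 h after compound addition. Increases scored against DMSO negative control. Cytotoxicity monitored by sulforhodamine B staining of parallel cultures.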

Decorin, DCN (gene 1634) = assay: BSK_MyoF_Decorin: BioMAP Diversity Plus: MyoF Assay for Decorin Biomarker Activity (AID 2284265); conditions: primary human lung fibroblasts
How it was run: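 Human lung fibroblasts in the MyoF system were exposed to compound for 24 h, after which decorin was quantified by ELISA. Activity was fitted in the positive direction relative to DMSO negative control.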

KRT18 (gene 3875) [5] = assay: BSK_BF4T_Keratin818: BioMAP Diversity Plus: BF4T Assay for Keratin 818 Biomarker Activity (AID 2284266); conditions: primary human bronchial epithelial cells with fibroblasts
How it was run: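 Keratin 8/18 levels quantified by ELISA after 24 h chemical treatment of bronchial epithelial cell/dermal fibroblast co-cultures, fitted in positive direction relative to DMSO. Parallel SRB staining tracks overt cytotoxicity.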

[6] = BSK_MyoF_SRB: Viability Assessment in the BioMAP Diversity Plus: MyoF Assay (AID 2284267); conditions: primary human lung fibroblasts;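 note: total protein by SRB absorbance in parallel cultures as cytotoxicity measure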
How it was run: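 Lung fibroblast cultures, 24 h post-dose; fix 10% TCA, stain 0.1% SRB, read 560 nm. Signal = total protein as cytotoxicity measure; fitted relative to DMSO negative control.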

[7] = read-out: Matrix Metallopeptidase 1 (MMP1), MMP1 (gene 4312); assay: BSK_MyoF_MMP1: BioMAP Diversity Plus: MyoF Assay for Matrix Metallopeptidase 1 (MMP1) Biomarker Activity (AID 2284268); conditions: primary human lung fibroblasts
How it was run: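 ELISA readout of MMP1 in primary human lung fibroblast cultures, 24 h post-dosing. Gain of signal versus DMSO vehicle control defines activity. Parallel SRB staining (0.1% after 10% TCA fixation, 560 nm) flags overt cytotoxicity.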

[8] = read-out: Matrix Metallopeptidase 1 (MMP1), MMP1 (gene 4312); assay: BSK_BF4T_MMP1: BioMAP Diversity Plus: BF4T Assay for Matrix Metallopeptidase 1 (MMP1) Biomarker Activity (AID 2284270); conditions: primary human bronchial epithelial cells with fibroblasts
How it was run: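 MMP-1 quantified by ELISA in primary human bronchial epithelial/dermal fibroblast co-cultures, 24 hours post-dosing, with DMSO as baseline; parallel sulforhodamine B staining (560 nm) tracks overt cytotoxicity.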

[9] = read-out: Matrix Metallopeptidase 3 (MMP3), MMP3 (gene 4314); assay: BSK_BF4T_MMP3: BioMAP Diversity Plus: BF4T Assay for Matrix Metallopeptidase 3 (MMP3) Biomarker Activity (AID 2284271); conditions: primary human bronchial epithelial cells with fibroblasts
How it was run: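 MMP-3 level read by ELISA after 24 h chemical exposure of bronchial epithelial cell/dermal fibroblast co-cultures, fitted upward relative to DMSO. Parallel cultures stained with 0.1% SRB after TCA fixation gauge overt cytotoxicity.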

[10] = read-out: Tissue plasminogen activator (tPA), PLAT (gene 5327); assay: BSK_BF4T_tPA: BioMAP Diversity Plus: BF4T Assay for Tissue plasminogen activator (tPA) Biomarker Activity (AID 2284272); conditions: primary human bronchial epithelial cells with fibroblasts
How it was run: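 tPA level quantified by ELISA at 24 h post-treatment in bronchial epithelial/dermal fibroblast co-cultures, gain of signal scored against DMSO baseline. Parallel cultures stained with 0.1% SRB (560 nm) to flag overt cytotoxicity.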

[11] = read-out: Plasminogen Activator Inhibitor-1 (PAI1), SERPINE1 (gene 5054); assay: BSK_BF4T_PAI1: BioMAP Diversity Plus: BF4T Assay for Plasminogen Activator Inhibitor-1 (PAI1) Biomarker Activity (AID 2284273); conditions: primary human bronchial epithelial cells with fibroblasts
How it was run: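 PAI-1 levels quantified by ELISA 24 h post-dosing in bronchial epithelial cell plus dermal fibroblast cultures. Signal gain referenced to DMSO baseline. Sulforhodamine B total-protein staining of parallel wells checked cytotoxicity.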

[12] = BSK_BF4T_SRB: Viability Assessment in the BioMAP Diversity Plus: BF4T Assay (AID 2284274); conditions: primary human bronchial epithelial cells with fibroblasts
How it was run: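 Cytotoxicity measured as total protein: cells fixed with 10% TCA, stained with 0.1% SRB, read at 560 nm. Bronchial epithelial/dermal fibroblast co-culture, 24 h after dosing, with positive-direction fitting relative to DMSO.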

[13] = read-out: urokinase Plasminogen Activator (uPA), PLAU (gene 5328); assay: BSK_BF4T_uPA: BioMAP Diversity Plus: BF4T Assay for urokinase Plasminogen Activator (uPA) Biomarker Activity (AID 2284275); conditions: primary human bronchial epithelial cells with fibroblasts
How it was run: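 uPA levels measured by ELISA at 24 hours in BF4T cultures (bronchial epithelial cells plus dermal fibroblasts) and compared with DMSO; cytotoxicity tracked in parallel cultures by sulforhodamine B staining.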

[14] = read-out: Matrix Metallopeptidase 9 (MMP9), MMP9 (gene 4318); assay: BSK_BF4T_MMP9: BioMAP Diversity Plus: BF4T Assay for Matrix Metallopeptidase 9 (MMP9) Biomarker Activity (AID 2284276); conditions: primary human bronchial epithelial cells with fibroblasts
How it was run: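 MMP-9 levels were measured by ELISA after 24 h exposure of bronchial epithelial cell/dermal fibroblast co-cultures, with DMSO as baseline. Parallel cultures were stained with 0.1% SRB after TCA fixation, read at 560 nm, to flag overt cytotoxicity.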

[15] = read-out: Interferon-inducible T-cell alpha chemoattractant (ITAC), CXCL11 (gene 6373); assay: BSK_BE3C_ITAC: BioMAP Diversity Plus: BE3C Assay for Interferon-inducible T-cell alpha chemoattractant (ITAC) Biomarker Activity (AID 2284279); conditions: primary human bronchial epithelial cells
How it was run: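 The assay measures I-TAC levels by ELISA in human primary bronchial epithelial cell cultures 24 hours after chemical treatment. Values reflect signal increase over the DMSO baseline.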

[16] = read-out: Interleukin-8 (IL8), CXCL8 (gene 3576); assay: BSK_BE3C_IL8: BioMAP Diversity Plus: BE3C Assay for Interleukin-8 (IL8) Biomarker Activity (AID 2284280); conditions: primary human bronchial epithelial cells
How it was run: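 Dose human bronchial epithelial cells with chemical; incubate 24 h; quantify IL-8 by ELISA; fit response upward versus DMSO controls.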

[17] = read-out: Epidermal growth factor receptor (EGFR), EGFR (gene 1956); assay: BSK_BE3C_EGFR: BioMAP Diversity Plus: BE3C Assay for Epidermal growth factor receptor (EGFR) Biomarker Activity (AID 2284281); conditions: primary human bronchial epithelial cells
How it was run: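 ELISA read-out of EGFR levels on human bronchial epithelial primary cells collected 24 h post-dosing. DMSO served as negative control and baseline for gain-of-signal fitting.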

KRT18 (gene 3875) [18] = assay: BSK_BE3C_Keratin818: BioMAP Diversity Plus: BE3C Assay for Keratin 818 Biomarker Activity (AID 2284282); conditions: primary human bronchial epithelial cells
How it was run: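 ELISA read-out of Keratin 8/18 in BE3C human bronchial epithelial cultures, 24 h post-dosing; positive-direction fit vs DMSO baseline.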

Measured: AC50

CN(Cc1cnc2nc(N)nc(N)c2n1)c1ccc(C(=O)N[C@@H](CCC(=O)O)C(=O)O)cc1
inactive: [1] | [2] | CD90, THY1 (gene 7070) | [3] | [4] | Decorin, DCN (gene 1634) | KRT18 (gene 3875) [5] | [6] | [7] | [8] | [9] | [10] | [11] | [12] | [13] | [14] | [15] | [16] | [17] | KRT18 (gene 3875) [18]
active: [3] 2.65 µM

C=COC(=O)C(C)(C)CCCCCC
active: Decorin, DCN (gene 1634) 31.7 µM | [6] 30.9 µM
inactive: [2] | [7]

O=C(O)CCC(F)(F)C(F)(F)C(F)(F)C(F)(F)C(F)(F)F
inactive: all assays above

COCN(COC)c1nc(N(COC)COC)nc(N(COC)COC)n1
inactive: [2] | Decorin, DCN (gene 1634) | [6] | [7]

COc1cccc(O)c1
inactive: [2] | Decorin, DCN (gene 1634) | [6] | [7]

CCCCCCCCCCCCCCCCCC[N+](C)(C)Cc1ccccc1
active: [2] 5.06 µM | Decorin, DCN (gene 1634) 10 µM | [6] 2.65 µM
inactive: [7]

O=P(O)(O)CCC(F)(F)C(F)(F)C(F)(F)C(F)(F)C(F)(F)C(F)(F)C(F)(F)C(F)(F)F
active: [10] 19.2 µM
inactive: [1] | [2] | CD90, THY1 (gene 7070) | [3] | [4] | Decorin, DCN (gene 1634) | KRT18 (gene 3875) [5] | [6] | [7] | [8] | [9] | [10] | [11] | [12] | [13] | [14] | [15] | [16] | [17] | KRT18 (gene 3875) [18]
